The whole screen tested about 310,000 compounds, of which about 14,000 (4.5%) showed an effect of 50% or more. The effect is printed as a negative number. This excerpt belongs to a sample that is enriched for strong results.
target: human ether-à-go-go-related gene (hERG) potassium channel (human, UniProt Q12809); assay: primary screen, population patch clamp on CHO cells stably expressing hERG; higher = less effect of the substance
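Further: peak tail current of the secondary pulse compared with the same well before compound.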

Chain of human ether-à-go-go-related gene (hERG) potassium channel (Q12809 whole entry, looked up): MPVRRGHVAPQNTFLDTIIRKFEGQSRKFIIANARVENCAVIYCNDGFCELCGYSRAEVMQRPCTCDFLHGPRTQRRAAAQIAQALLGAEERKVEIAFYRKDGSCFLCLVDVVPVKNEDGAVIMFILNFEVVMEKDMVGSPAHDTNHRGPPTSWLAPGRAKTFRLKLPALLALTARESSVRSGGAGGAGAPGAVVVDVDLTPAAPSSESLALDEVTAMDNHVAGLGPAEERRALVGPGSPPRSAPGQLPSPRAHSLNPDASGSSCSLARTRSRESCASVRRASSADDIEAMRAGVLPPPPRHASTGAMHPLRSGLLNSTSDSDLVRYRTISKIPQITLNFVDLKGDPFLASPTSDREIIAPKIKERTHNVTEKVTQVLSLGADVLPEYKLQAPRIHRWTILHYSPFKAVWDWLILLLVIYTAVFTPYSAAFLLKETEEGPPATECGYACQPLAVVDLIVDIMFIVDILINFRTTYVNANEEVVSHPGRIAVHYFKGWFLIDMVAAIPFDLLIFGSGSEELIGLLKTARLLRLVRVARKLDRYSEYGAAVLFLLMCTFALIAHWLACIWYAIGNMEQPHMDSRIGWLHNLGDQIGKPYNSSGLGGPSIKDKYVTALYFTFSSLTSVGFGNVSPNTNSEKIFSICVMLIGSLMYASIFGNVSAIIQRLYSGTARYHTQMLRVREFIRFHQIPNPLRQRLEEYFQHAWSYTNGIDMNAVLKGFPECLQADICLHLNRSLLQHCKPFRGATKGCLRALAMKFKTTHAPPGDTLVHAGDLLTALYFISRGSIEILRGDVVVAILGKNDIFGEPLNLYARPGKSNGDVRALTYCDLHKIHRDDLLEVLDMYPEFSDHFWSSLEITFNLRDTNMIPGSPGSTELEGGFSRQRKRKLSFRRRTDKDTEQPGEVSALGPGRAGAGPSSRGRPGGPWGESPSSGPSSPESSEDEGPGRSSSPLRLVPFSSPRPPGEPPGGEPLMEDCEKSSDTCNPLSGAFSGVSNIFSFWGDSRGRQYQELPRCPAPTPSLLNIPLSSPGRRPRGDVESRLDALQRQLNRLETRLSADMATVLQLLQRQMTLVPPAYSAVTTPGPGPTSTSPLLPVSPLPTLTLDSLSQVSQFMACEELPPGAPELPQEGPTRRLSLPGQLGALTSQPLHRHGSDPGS

Point of comparison: `COCCn1c(=S)[nH]c2cc(C(=O)NCCCN3CCOCC3)ccc2c1=O`, “hERG current change (%, negative = inhibition) at 10uM” value 8.93%. Against it:
- COc1ccc(Cl)c2sc(N(Cc3cccnc3)C(C)=O)nc12 — higher, 13.2%
- Cc1cc(C(=O)Nc2ccc3ccccc3c2)oc1C — lower, -68.1%
- Cc1cc(C(=O)Nc2ccccc2)oc1C — lower, 7.57%
- CC(=O)c1cc(C(=O)Nc2ccc3ccccc3c2)c(C)o1 — higher, 13.8%
- COc1ccc(S(=O)(=O)N2CCCOC2CNC(=O)C(=O)NCCCn2ccnc2)cc1 (stereo not shown) — lower, -3.17%
- Cc1ccc(N(CC(=O)N/N=C/c2cccnc2)S(=O)(=O)c2ccccc2)cc1 — lower, -52%
- COc1ccc(/C=N/NC(=O)CN(c2ccc(OC)cc2)S(=O)(=O)c2ccccc2)cc1 — lower, -7.15%
- Cc1cc(C)cc(N(CC(=O)Nc2ccccc2-c2ccccc2)S(=O)(=O)c2ccccc2)c1 — higher, 13.1%
- COc1ccc(N(CC(=O)N/N=C/c2cccnc2)S(=O)(=O)c2ccc(C)cc2)cc1OC — lower, -14.2%
- Cc1cc(C)cc(N(CC(=O)N/N=C/c2ccncc2)S(=O)(=O)c2ccccc2)c1 — lower, -76.9%
- COc1ccc(N(CC(=O)N/N=C/c2cccnc2)S(=O)(=O)c2ccccc2)c(OC)c1 — lower, -40.6%
- CC(=O)NCCC(=O)N1CCCC(CNC(=O)c2ccc(-c3ccccc3)cc2)C1 (stereo not shown) — lower, -0.511%
- Cn1cc(C(O)CN2CCCCC2)c2ccccc21 (stereo not shown) — higher, 9.26%
- CCn1c(COc2ccc3c(c2)CCCC3)nnc1SCC(=O)Nc1ccc(C(=O)OC)cc1 — lower, 5.43%
- CN(Cc1ccccc1)C(=O)c1ccccc1NC(=O)c1ccco1 — higher, 20%
- Cc1c(N(C)C)nc2ccccc2c1N.O=C(O)C(=O)O — lower, -46.5%
- Cc1nc2ccccc2c(-c2ccccc2)c1C(=O)c1ccccc1 — lower, 0.392%
- CCOC(=O)c1c(C)nc2ccccc2c1-c1ccccc1.Cl — lower, -30.8%
- CCOC(=O)c1c(CCl)nc2ccccc2c1-c1ccccc1 — lower, 5.72%
- CCN(CC)c1nc2ccccc2c(N)c1-c1ccccc1.O=C(O)C(=O)O — lower, -77%
- CN(C)c1nc2ccccc2c(N)c1-c1ccccc1.O=C(O)C(=O)O — lower, -65.9%
- CCOC(=O)c1c(-c2ccccc2)csc1NC(=S)NC — lower, -3.27%
- CCN(CC)C(=O)COc1ccc(Br)cc1Cl — lower, -11.8%
- NC(=S)N/N=C1\CC(n2nnn(-c3cccc(Cl)c3)c2=S)C2COC1O2 (stereo not shown) — lower, -26.8%
- Cc1cc(C)cc(C(=O)NC(CC(N)=O)c2ccc(N3CCC(Br)CC3)c([N+](=O)[O-])c2)c1 (stereo not shown) — lower, -16.1%
- CC(=O)c1ccc(OCC(=O)Nc2ccccc2N2CCCC2)cc1 — lower, -2.74%
- CC(Oc1cccc(Cl)c1)C(=O)Nc1cc(S(=O)(=O)N2CCOCC2)ccc1N1CCCC1 (stereo not shown) — lower, -24.8%
- CC(Oc1ccc(Br)cc1)C(=O)Nc1cc(S(=O)(=O)N2CCOCC2)ccc1N1CCCC1 (stereo not shown) — lower, -5.62%
- CC(Oc1cccc(Cl)c1)C(=O)Nc1ccccc1N1CCCC1 (stereo not shown) — lower, -15.3%
- CCN1CCN(c2ccc(S(=O)(=O)N3CCOCC3)cc2NC(=O)C(C)Oc2cccc(Cl)c2)CC1 (stereo not shown) — lower, -70.8%
- CCN1CCN(c2ccc(S(=O)(=O)N3CCOCC3)cc2NC(=O)C(C)Oc2ccc(Cl)cc2)CC1 (stereo not shown) — lower, -70.9%
- CC(Oc1cccc(Cl)c1)C(=O)Nc1cc(S(=O)(=O)N2CCCCC2)ccc1N1CCOCC1 (stereo not shown) — lower, -8.24%
- CC(Oc1ccc(F)cc1)C(=O)Nc1cc(S(=O)(=O)N2CCCCC2)ccc1N1CCOCC1 (stereo not shown) — lower, -5.21%
- CCN1CCN(c2ccccc2NC(=O)C(C)Oc2ccc(C(C)=O)cc2)CC1 (stereo not shown) — lower, -51.6%
- CC(Oc1cccc(Cl)c1)C(=O)Nc1cc(S(=O)(=O)N2CCOCC2)ccc1N1CCCCC1 (stereo not shown) — lower, 8.44%
- CC(Oc1ccc(F)cc1)C(=O)Nc1cc(S(=O)(=O)N2CCOCC2)ccc1N1CCCCC1 (stereo not shown) — lower, 6.32%
- CCN1CCN(c2ccc(S(=O)(=O)N3CCCCC3)cc2NC(=O)C(C)Oc2ccc(F)cc2)CC1 (stereo not shown) — lower, -72.7%
- O=C(Nc1cccnc1)C1(c2ccccc2)CCCC1 — lower, 4.11%
- O=[N+]([O-])/C=C1/NCCN1Cc1ccc(Cl)nc1 — lower, -1.96%
- CC1CCc2c(C(=O)NCc3ccco3)csc2C1 (stereo not shown) — lower, -8.96%
- Cn1c(SCC(=O)O)nc2sc3c(c2c1=O)CCC3 — higher, 30.3%
- COC(=O)c1ccc2c(c1)S(=O)(=O)NC(=NCc1ccco1)S2 — lower, -23.8%
- O=C(NCc1cccc(Cl)c1)c1cnccn1 — lower, -9.28%
- CCn1ncc(-c2csc(N)n2)c1C — lower, 0.511%
- BrC(=C\c1ccccc1)/C=N/N1CCN(Cc2ccccc2)CC1 — lower, 4.34%
- CCN1C(=O)C(CC(=O)NCCc2ccccc2)N(NC(=O)c2cccnc2)C1=S (stereo not shown) — lower, -21.1%
- O=C(CSc1nc2cc(Cl)ccc2s1)Nc1cccc(S(=O)(=O)N2CCOCC2)c1 — lower, -10.7%
- S=C(NCCc1ccccc1)Nc1ccc(Br)cn1 — lower, 3.98%
- CC(Oc1ccc(F)cc1)C(=O)Nc1cc(S(=O)(=O)N2CCOCC2)ccc1N1CCCC1 (stereo not shown) — higher, 13.7%
- CCN1CCN(c2ccc(S(=O)(=O)N3CCOCC3)cc2NC(=O)C(C)Oc2ccc(F)cc2)CC1 (stereo not shown) — lower, -57.4%
- CC(Oc1ccc(F)cc1)C(=O)Nc1cc(S(=O)(=O)N2CCOCC2)ccc1N1CCN(C)CC1 (stereo not shown) — lower, -29.9%
- C=CCN1C(=O)/C(=C\c2ccc(Oc3nc(N4CCOCC4)nc(N4CCOCC4)n3)c(OC)c2)SC1=S — higher, 15.9%
- CCC[C@@H](CNC)NC[C@H](Cc1ccccc1)NCCCCc1ccccc1 — lower, -6.02%
- CCC[C@H](CN[C@@H](CNC)[C@H](C)O)NCCc1ccc(OC)cc1 — lower, 2.16%
- CCCC[C@@H](CNC)NC[C@H](Cc1ccc(O)cc1)NCCc1ccc(OCC)cc1 — lower, -53.7%
- Cc1[nH]c2ccccc2c1/C=N/n1cnnc1 — higher, 10.2%
- COCCn1c(C)cc(C(=O)COc2ccc(N(C)S(=O)(=O)c3ccc(C)cc3)cc2)c1C — lower, -19.9%
- CCc1ccc(OCC(=O)N/N=C/c2cc([N+](=O)[O-])ccc2N2CCOCC2)cc1 — lower, -14.6%
- CCN(CC)S(=O)(=O)c1ccc(-c2cn3ccc(C)cc3n2)cc1 — lower, 7.52%
- O=C(O)C(=O)O.OC(COCc1cccs1)CN1CCN(c2cccc(Cl)c2)CC1 (stereo not shown) — lower, -63.8%
- Cl.OC(COCc1cccs1)CN1CCCCCC1 (stereo not shown) — lower, -21.9%
- OC(COC(c1ccccc1)c1ccccc1)CN1CCN(c2cccc(Cl)c2)CC1 (stereo not shown) — lower, 6.16%
- OC(COCc1cccs1)CN1CCN(c2cccc(C(F)(F)F)c2)CC1 (stereo not shown) — lower, -69.6%
- O=C(Cc1cccs1)N1CCN(c2cccc(Cl)c2)CC1 — lower, -12%
- CN1CCCN(CC(O)COCc2cccs2)CC1 (stereo not shown) — lower, -2.94%
- CCOC(=O)CNC(=O)c1cn(CC(C)C)c(=O)c2cc(OC)c(OC)cc12 — lower, -24%
- CCCC(=O)Nc1nnc(-c2ccccc2)o1 — lower, 7.03%
- CCOc1ccc(NC(=O)CN(C)C(=O)c2cccnc2Sc2ccc(Cl)cc2)cc1OCC — lower, -52.4%
- COCCN(CC(=O)Nc1cccc(C)c1C)C(=O)c1cc(-c2ccncc2)nc2ccccc12 — lower, -57.3%
- CCOc1ccc(NC(=O)CN(C)C(=O)c2cc(C)nc3ccccc23)cc1OCC — lower, -16.2%
- COCCN(CC(=O)Nc1cccc(C)c1C)C(=O)c1cc2ccccc2cc1OC — lower, -26.7%
- CCOc1ccc(NC(=O)CN(C)C(=O)c2cc(-c3ccncc3)nc3ccccc23)cc1OCC — lower, -58.6%
- CCOc1ccc(NC(=O)CN(C)C(=O)c2cc(-c3ccc(OC)cc3)nc3ccccc23)cc1OCC — lower, -2.15%
- CCOc1ccc(NC(=O)CN(C)C(=O)c2cccnc2Sc2ccc(C)c(C)c2)cc1OCC — lower, 0.0885%
- CCOc1ccc(NC(=O)CN(C)C(=O)c2cccnc2Sc2ccccc2Cl)cc1OCC — lower, -8.63%
- COCCN(CC(=O)Nc1cccc(C)c1C)C(=O)c1ccc2ccccc2n1 — lower, -0.121%
- O=C(Cc1ccc(S(=O)(=O)N2CCOCC2)s1)N1CCN(S(=O)(=O)c2cccc(Cl)c2)CC1 — lower, -5.33%
- CC(=O)N1N=C(c2ccc(C)cc2)OC1c1ccc(Br)cc1 (stereo not shown) — higher, 27.8%
- Cc1nnc(NC(=O)CSc2ccc(-c3ccco3)nn2)s1 — higher, 9.75%
- CC(C)NC(=O)CSc1nc(N)c(NC(=O)c2ccco2)c(=O)[nH]1 — higher, 14.7%
- OCCNc1nc2nonc2nc1NCCO — higher, 11%
- CN1CCN(C(c2ccccc2)c2ccccc2)CC1.Cl — lower, -12.1%
- Clc1ccc(C(c2ccccc2)N2CCNCC2)cc1 (stereo not shown) — lower, -22.7%
- O=C(O)/C=C/C(=O)N1CCN(C(c2ccccc2)c2ccccc2)CC1 — higher, 40.8%
- Clc1ccc(C(c2ccccc2)N2CCN(c3ccccn3)CC2)cc1 (stereo not shown) — lower, -5.64%
- CN1CCN(C(c2cccc(Cl)c2)c2ccccc2Cl)CC1.O=C(O)/C=C\C(=O)O (stereo not shown) — lower, -73.1%
- CN1CCN(C(=O)/C=C/c2cccc(Cl)c2)CC1 — lower, -6.45%
- CN1CCN(C(c2ccccc2)c2ccc(Cl)cc2)CC1.Cl (stereo not shown) — lower, -60.9%
- CN1CCCN(C(c2ccccc2)c2ccc(Cl)cc2)CC1.Cl (stereo not shown) — lower, -73.8%
- Cc1cccc(CN2CCN(C(c3ccccc3)c3ccc(Cl)cc3)CC2)c1.Cl (stereo not shown) — higher, 18.5%

— publication PMC4336329 (PLoS ONE, 2015)
